Screens: PubChem BioAssay, National Center for Advancing Translational Sciences (NCATS)
Compounds with a hit are over-represented: about 19% of the library has one in this group of screens.
HT1080-NT tox – qHTS for induction of synthetic lethality in tumor cells producing 2HG: qHTS for the HT-1080-NT fibrosarcoma cell line; hit rate 1.6% among 360,000; Potency, µM (doses to about 46.1 µM), for inactives: at the highest dose activity, negative = less viability, usual class: cytotoxic; HT-1080-NT fibrosarcoma viability, CellTiter-Glo ATP luminescence, 48 h;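 note: NT is the 2HG producing partner of a matched IDH1 knockdown line; potency is the fitted concentration of half-maximal effect; 0% = DMSO-treated cells and -100% = media-only wells without cells; nearly all actives have a fitted effect of over 55% in size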
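Viability by CellTiter-Glo luminescence after 48 h compound exposure at 37C of HT-1080-NT cells (750/well, RPMI, 5% FBS). % activity scaled between DMSO wells and medium-only wells, then curve-fitted and categorized by curve class.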
HT1080 IDH1KD tx – qHTS for induction of synthetic lethality in tumor cells producing 2HG: qHTS for the HT-1080-IDH1KD cell line; HT-1080 IDH1 knockdown viability, ATP luminescence, 48 h; Potency, µM (highest dose often 46.1 µM), for the others: at the highest dose activity, negative = toxicity, hits mostly cytotoxic; hit rate 2% among 360,000; AID 686971, 2013;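 note: potency is the fitted concentration of half-maximal effect; 0% = DMSO wells and -100% = cell-free medium wells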
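After a 2 h attachment period, IDH1KD HT-1080 cells took pin-transferred compound for 48 h at 37 °C; ATP-based luminescence after 10 min room-temperature reagent incubation reported viability.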
DT40 TDP1 CPT – qHTS for Inhibitors of human tyrosyl-DNA phosphodiesterase 1 (TDP1): qHTS in cells in presence of CPT. chicken DT40 Tdp1-/-;hTDP1 cells + 20 nM CPT, ATP luminescence, 48 h. Potency, µM (titrated, usually from 46.2 µM), inactives show top-dose activity change, negative = growth inhibition, usual class: inhibitors. hit rate 12% among 420,000. AID 686979, 2013; note: potency is the fitted concentration of half-maximal effect; nearly all actives have a fitted effect of over 55% in size
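Chicken DT40 Tdp1-/- cells stably complemented with human TDP1 were seeded at 400 cells/well in medium containing 20 nM camptothecin, exposed to pin-transferred compounds, and grown at 37 °C for at least 48 hr. Viability was read as ATP luminescence.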
IL1B secr inh – qHTS for Inhibitors of Inflammasome Signaling: IL-1-beta AlphaLISA Primary Screen; THP-1 LPS/ATP IL-1B secretion, AlphaLISA, 16 h; active compounds read low; activity change, % at 57.5 µM; hit rate 4.7% among 360,000; AID 743279, 2014; in the data active = activity change below about -50%; inconclusive = mostly about -30% to -49%
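THP-1 cells pretreated 1 hr with compounds (up to 57.5 uM final), then stimulated with LPS (250 ng/mL final) plus ATP (1.25 mM final); secreted IL-1B measured by AlphaLISA after 16 hr, decreased signal indicating inhibition.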
TDP1 cell noCPT – qHTS for Inhibitors of human tyrosyl-DNA phosphodiesterase 1 (TDP1): qHTS in cells in absence of CPT. Potency, µM (series often up to 46.2 µM), for inactives: at the top dose activity change, negative = growth inhibition, usual class: inhibitors. AID 686978, 2013. DT40 Tdp1-/- hTDP1 cells, no CPT, ATP luminescence, 48 h. hit rate 15% among 420,000; note: potency is the fitted concentration of half-maximal effect; nearly all actives have a fitted effect of over 55% in size
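Growth kinetics read by CellTiter-Glo luminescence after ≥48 hr at 37 °C. Cells: DT40 Tdp1-/- stably carrying human TDP1, 400 per well, compound exposure in the absence of CPT (DMSO vehicle).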
uPA generation – qHTS for Inhibitors of Cell Surface uPA Generation; Potency, µM (top dose mostly 38.3 µM), for the others: at the top dose activity change, negative = inhibition, hits mostly inhibitors; hit rate 0.31% among 330,000; cell surface uPA generation assay, qHTS; AID 540303, 2011; active = well fitted inhibition curve with a large enough effect; inconclusive = small, poorly fitted or top-dose-only effect; inactive = no such curve, though single readings can be large or run the other way; tested in mouse RAW 264.7 cells; note: potency is the fitted concentration of half-maximal effect; nearly all actives have a fitted effect of over 55% in size
Active calls of the source: *; ? = inconclusive; . = not tested or not shown; [ ] = dose if it differs, or a comment. Unless noted, calls come from the whole dose curve; as a rule, active = well fitted curve in the direction sought with a large enough effect; inconclusive = small, poorly fitted or top-dose-only effect, or another doubt; inactive = no such curve, though single readings can be large; an effect the other way counts as inactive or inconclusive. Unless noted, % is set by controls: 0 for no effect and ±100 for the full control effect.

SMILES	HT1080-NT tox	HT1080 IDH1KD tx	DT40 TDP1 CPT	IL1B secr inh	TDP1 cell noCPT	uPA generation
Cc1cc(C)n(-c2nc(Nc3ccccc3)nc(-n3nc(C)cc3C)n2)n1	10%	6%	5%	-2	2%	-5%
COc1ccc(N2C(=S)NC3c4cc(Cl)ccc4OC2(C)C3C(=O)N(C)C)cc1 (stereo not drawn)	?	?	29µM*	8	?	-6%
COc1ccc(-n2c(C)c(C(C)=O)c3cc(OC(=O)COc4ccccc4)ccc32)cc1	.	.	6.5µM*	.	7.3µM*	.
Cc1cc(/C=c2\sc3nc4ccccc4n3c2=O)c(C)n1-c1ccc(C(=O)O)cc1	4%	27%	13µM*	0	13µM*	-2%
COCCCNc1ncnc2c1sc1nc(-c3ccco3)c3c(c12)CC(C)(C)OC3	?	?	?	-14	15µM*	?
NC(=S)N/N=C/c1coc2c(ccc3ccccc32)c1=O	3%	6%	-15%	1	-1%	6%
Clc1ncc(C#Cc2ccccc2)c2ncncc12	?	?	1.4µM*	.	0.79µM*	.
Cc1nc(N2CCN(c3ccccn3)CC2)c2c(C)c(C(=O)N3CCN(c4cccc(Cl)c4)CC3)sc2n1	0%	-17%	15µM*	-5	21µM*	-2%
CCc1ccc(S(=O)(=O)N2CCN(c3ncccn3)CC2)cc1	9%	10%	-18%	?	-22%	-1%
O=C(Cc1ccc(F)cc1)NC1CC(=O)N(c2ccccc2)C1 (stereo not drawn)	.	.	6%	.	9%	.
Cc1ccc(NC(=O)c2ccc(OC(=O)COc3ccc(Cl)cc3C)cc2)cc1	13%	11%	3%	-7	11%	-4%
C[C@]12c3[nH]c4ccccc4c3CCN1C(=O)C(CC(=O)NCC13CC4CC(CC(C4)C1)C3)C[C@@H]2C(=O)N1CCCCC1 (stereo partly drawn)	?	?	21µM*	-64*	26µM*	?
O=C(Nc1ccccc1N1CCCC1)C1CCN(C(=O)c2ccc(Cl)cc2)CC1	2%	3%	?	?	?	-3%
COc1ccc(S(=O)(=O)N2CCC(C(=O)NCCc3ccccc3)CC2)cc1	20%	0%	-18%	48	-10%	9%
OC(c1cccc(Cl)c1)c1ncc(-c2cccc(C(F)(F)F)c2)[nH]1 (stereo not drawn)	?	?	?	-16	23µM*	.
COc1ccc(NC(=O)C2Cc3c(-c4ccccc4Oc4ccccc4)ccnc3O2)cn1 (stereo not drawn)	-3%	-9%	15µM*	-29	15µM*	.
CC1CCN(CCCOc2ccc(Br)cc2Cl)CC1	-18%	-29%	-12%	-60*	-26%	6%
CCOC(=O)CSc1n[nH]c(NC(=O)NC(C)C)n1	2%	7%	-18%	22	8%	17%
O=C(CCSCc1cnn(-c2ccccc2)c1-n1cccc1)NCc1ccccc1Cl	.	.	18µM*	.	?	.
Cc1ccc(C=Nc2ccccc2C(N)=O)cc1	7.1µM*	5.6µM*	2.8µM*	41	3.2µM*	.
Cc1cc(Cl)ccc1-c1nc(NC(C)C)nc2ccsc12	-2%	0%	18µM*	15	23µM*	.
Cc1nc2scc(C)n2c(=O)c1S(=O)(=O)NCCc1ccccc1	8%	2%	?	48	?	-2%
Cc1ccc(/C=C(\C#N)C(=O)Nc2c(C)cccc2C)s1	-1%	-9%	?	-12	21µM*	-4%
CSc1cccc(NC(=O)/C=C/c2ccc(Cl)cc2)c1	?	?	?	-72*	?	.
CC(C)(C)c1cc(C(=O)Nc2cccnc2)cc(C(=O)Nc2cccnc2)c1	1%	-4%	?	-19	?	13%
SMILES	HT1080-NT tox	HT1080 IDH1KD tx	DT40 TDP1 CPT	IL1B secr inh	TDP1 cell noCPT	uPA generation
CC1CN(CCC(=O)N2CCCC(C(=O)c3nccn3C)C2)Cc2cc(Cl)ccc2O1 (stereo not drawn)	.	.	23%[9.04 µM]	.	-18%	.
CC(=O)c1ccc(OCc2nnn(CC(=O)O)c2-c2ccccc2)cc1	-1%	22%	5%	-69*	6%	.
COc1cccc(N2CCN(C(=O)c3ccc(CSc4nc5ccncc5[nH]4)cc3)CC2)c1	-11%	-13%	18µM*	18	18µM*	-20%
COc1ccc(N2CCN(C(=O)C3CCN(S(=O)(=O)c4cn(C)cn4)CC3)CC2)cc1	.	.	-5%	.	3%	.
Nc1cccc2c1C(=O)N(C(=O)c1ccco1)C2=O	?	11%	46%	2	3%	3%
CC1=NN(c2ccccc2)C(=O)C1=Cc1ccccc1	-5%	-2%	-17%	-20	-6%	.
COc1cc(Cl)ccc1OCc1cc(C(=O)NCCCN2CCCC2=O)no1	10%	3%	?	4	10%	-2%
CN(c1ccc(OCCOc2ccccc2Cl)cc1)S(=O)(=O)c1ccccc1	-4%	-10%	?	13	2.9µM*	-4%
CC(=O)c1ccc(C(=O)N2CCCC(Nc3ccccc3)C2)s1 (stereo not drawn)	6%	2%	-8%	2	9%	-3%
O=C(NC(=S)Nc1ccc(Oc2ccc(Cl)cc2)cc1)c1ccccc1	-10%	?	?	12	21µM*	-4%
CSc1nc(-c2ccccc2)nn1C(=O)c1ccccc1	5%	3%	?	-15	23µM*	-2%
O=C(CCS(=O)(=O)c1nc(-c2cccs2)cc(C(F)(F)F)n1)Nc1ccc(OC(F)(F)F)cc1	.	.	?	.	-24%	.
CCCCCC(C)N (stereo not drawn)	.	.	15%	.	12%	.
Nc1ccccc1/C=C/c1ccccc1N	-8%	-7%	-12%	-24	?	-9%
Brc1ccc(OCCCOc2cccc3cccnc23)cc1	2%	-3%	-1%	-1	-23%	5%
Cc1cc(C)n(-c2nc(N(c3ccccc3)c3ccccc3)nc(-n3nc(C)cc3C)n2)n1	5%	2%	18µM*	-84*	13µM*	.
Cc1ccc(C(=O)N2CCN(c3ccc([N+](=O)[O-])c(N4CCOCC4)c3)CC2)cc1	8%	6%	29µM*	0	?	-2%
CC(C)C(=O)N1CCN(c2ccc(NC(=O)c3cccs3)cc2Cl)CC1	-16%	-11%	23µM*	-83*	13µM*	-15%
COc1cc(NC(=O)c2ccc(C)cc2)ccc1NC(=O)c1cc2ccccc2o1	9%	27%	1%	25	-26%	12%
